Test [1] addresses Death-associated protein kinase 1 (Homo sapiens) (UniProt P53355). The settings on record: at 1 µM.
In test [2] the target is T1, Serine/threonine-protein kinase DCLK2 (Homo sapiens) (UniProt Q8N568).
T1 sequence (whole entry): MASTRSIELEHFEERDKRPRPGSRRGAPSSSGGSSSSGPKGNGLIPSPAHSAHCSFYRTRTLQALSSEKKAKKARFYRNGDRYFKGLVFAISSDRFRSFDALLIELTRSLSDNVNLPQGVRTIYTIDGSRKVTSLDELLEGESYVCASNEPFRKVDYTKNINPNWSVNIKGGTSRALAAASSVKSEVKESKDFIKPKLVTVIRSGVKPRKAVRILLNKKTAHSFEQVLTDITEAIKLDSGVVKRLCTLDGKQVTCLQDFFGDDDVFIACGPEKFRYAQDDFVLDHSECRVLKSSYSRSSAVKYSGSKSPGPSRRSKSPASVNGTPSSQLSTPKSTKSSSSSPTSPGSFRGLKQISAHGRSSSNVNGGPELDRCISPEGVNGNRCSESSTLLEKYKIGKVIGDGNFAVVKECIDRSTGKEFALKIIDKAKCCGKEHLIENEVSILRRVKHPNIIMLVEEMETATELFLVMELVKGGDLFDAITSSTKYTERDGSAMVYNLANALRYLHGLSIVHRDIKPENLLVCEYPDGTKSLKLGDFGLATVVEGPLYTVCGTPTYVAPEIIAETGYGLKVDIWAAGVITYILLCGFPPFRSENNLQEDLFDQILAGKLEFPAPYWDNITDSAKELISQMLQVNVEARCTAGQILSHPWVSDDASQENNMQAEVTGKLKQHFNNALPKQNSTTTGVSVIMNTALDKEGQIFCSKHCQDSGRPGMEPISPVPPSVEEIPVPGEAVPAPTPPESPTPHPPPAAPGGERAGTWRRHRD
The settings on record: at 0.1 µM.

Test [3] has as its target MAP kinase-activated protein kinase 2 (Homo sapiens) (UniProt P49137). Conditions: at 0.1 µM.
The target is the same in test [4]. Conditions: at 1 µM.
The target of test [5] is MAP kinase-activated protein kinase 3 (Homo sapiens) (UniProt Q16644). The settings on record: at 0.1 µM.
MAP kinase-activated protein kinase 3 (Homo sapiens), sequence (Q16644 whole entry, looked up): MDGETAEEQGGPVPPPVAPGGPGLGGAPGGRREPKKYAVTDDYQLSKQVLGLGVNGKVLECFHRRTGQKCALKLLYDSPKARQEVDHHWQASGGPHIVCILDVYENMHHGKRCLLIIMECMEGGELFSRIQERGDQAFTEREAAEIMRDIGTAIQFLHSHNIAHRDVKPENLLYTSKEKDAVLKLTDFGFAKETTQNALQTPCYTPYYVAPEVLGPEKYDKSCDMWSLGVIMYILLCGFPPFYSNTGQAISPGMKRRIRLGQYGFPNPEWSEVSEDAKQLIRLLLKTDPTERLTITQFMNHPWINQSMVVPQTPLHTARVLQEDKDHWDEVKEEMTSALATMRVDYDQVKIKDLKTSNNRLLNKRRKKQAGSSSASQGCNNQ
Test [6] has the same target. Conditions: at 1 µM.
In test [7] the target is Serine/threonine-protein kinase MARK1 (Homo sapiens) (UniProt Q9P0L2). The settings on record: at 0.1 µM.
Serine/threonine-protein kinase MARK1 (Homo sapiens), sequence (Q9P0L2 whole entry, looked up): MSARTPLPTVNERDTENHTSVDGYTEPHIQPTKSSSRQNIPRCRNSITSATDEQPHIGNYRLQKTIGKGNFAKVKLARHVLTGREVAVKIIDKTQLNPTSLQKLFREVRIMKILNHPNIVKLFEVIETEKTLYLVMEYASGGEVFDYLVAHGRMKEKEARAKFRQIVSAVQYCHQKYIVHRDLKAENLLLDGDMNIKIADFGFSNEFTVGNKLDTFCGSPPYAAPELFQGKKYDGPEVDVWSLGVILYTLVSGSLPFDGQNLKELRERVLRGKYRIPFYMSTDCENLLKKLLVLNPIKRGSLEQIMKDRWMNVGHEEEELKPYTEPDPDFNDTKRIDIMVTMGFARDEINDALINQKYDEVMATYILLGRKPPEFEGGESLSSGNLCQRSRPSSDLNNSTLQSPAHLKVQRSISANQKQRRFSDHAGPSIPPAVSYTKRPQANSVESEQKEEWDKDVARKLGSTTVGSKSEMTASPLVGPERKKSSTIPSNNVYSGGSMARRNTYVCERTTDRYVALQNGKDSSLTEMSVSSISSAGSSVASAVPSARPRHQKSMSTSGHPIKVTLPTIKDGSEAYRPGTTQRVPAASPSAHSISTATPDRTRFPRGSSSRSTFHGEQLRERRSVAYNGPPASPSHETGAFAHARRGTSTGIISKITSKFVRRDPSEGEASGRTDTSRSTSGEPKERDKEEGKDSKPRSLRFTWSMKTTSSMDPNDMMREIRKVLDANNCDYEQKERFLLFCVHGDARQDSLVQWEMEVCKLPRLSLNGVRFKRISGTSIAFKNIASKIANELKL
The target is the same in test [8]. Conditions: at 1 µM.
Test [9] concerns the target MAP/microtubule affinity-regulating kinase 3 (Homo sapiens) (UniProt P27448). Conditions: at 0.1 µM.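 Further: mean percent inhibition of MARK3 kinase activity, measured within the GSK PKIS screening panel.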
Test [10] deals with T1, Serine/threonine-protein kinase DCLK2 (Homo sapiens). The settings on record: at 1 µM.

Usually inhibition stands for the change of the read-out against control, counted positive when it falls.

MAP kinase-activated protein kinase 2 (Homo sapiens), sequence (P49137 whole entry, looked up): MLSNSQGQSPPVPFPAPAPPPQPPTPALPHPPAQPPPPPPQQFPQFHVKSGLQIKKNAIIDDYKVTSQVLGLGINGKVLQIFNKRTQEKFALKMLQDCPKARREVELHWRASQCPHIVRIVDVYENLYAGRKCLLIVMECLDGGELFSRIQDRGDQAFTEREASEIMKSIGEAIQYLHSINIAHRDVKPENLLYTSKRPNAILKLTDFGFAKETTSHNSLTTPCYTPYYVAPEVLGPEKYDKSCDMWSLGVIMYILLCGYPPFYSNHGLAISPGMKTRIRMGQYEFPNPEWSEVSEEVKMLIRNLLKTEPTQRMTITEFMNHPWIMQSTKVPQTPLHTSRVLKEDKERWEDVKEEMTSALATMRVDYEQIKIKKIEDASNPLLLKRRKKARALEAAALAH
MAP/microtubule affinity-regulating kinase 3 (Homo sapiens), sequence (P27448 whole entry, looked up): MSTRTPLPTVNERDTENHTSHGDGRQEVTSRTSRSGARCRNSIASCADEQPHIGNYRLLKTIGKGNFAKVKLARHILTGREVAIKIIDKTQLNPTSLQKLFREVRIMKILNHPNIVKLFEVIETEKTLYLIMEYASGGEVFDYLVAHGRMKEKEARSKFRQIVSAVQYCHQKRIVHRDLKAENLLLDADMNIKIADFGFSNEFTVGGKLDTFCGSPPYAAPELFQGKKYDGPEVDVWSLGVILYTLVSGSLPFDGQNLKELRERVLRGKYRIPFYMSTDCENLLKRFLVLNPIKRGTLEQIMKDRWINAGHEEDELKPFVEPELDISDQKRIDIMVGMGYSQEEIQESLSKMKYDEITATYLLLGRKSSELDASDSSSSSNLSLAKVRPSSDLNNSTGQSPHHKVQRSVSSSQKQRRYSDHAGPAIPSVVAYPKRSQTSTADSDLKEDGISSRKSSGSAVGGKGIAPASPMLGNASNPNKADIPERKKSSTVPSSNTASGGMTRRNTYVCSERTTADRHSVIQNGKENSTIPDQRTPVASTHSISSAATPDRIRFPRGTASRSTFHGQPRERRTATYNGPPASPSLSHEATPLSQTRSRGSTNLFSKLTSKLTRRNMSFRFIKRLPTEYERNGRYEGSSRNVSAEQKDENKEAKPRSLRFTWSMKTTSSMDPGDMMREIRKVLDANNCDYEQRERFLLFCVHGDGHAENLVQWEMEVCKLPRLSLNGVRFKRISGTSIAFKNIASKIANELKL
Death-associated protein kinase 1 (Homo sapiens), sequence (P53355 whole entry, looked up): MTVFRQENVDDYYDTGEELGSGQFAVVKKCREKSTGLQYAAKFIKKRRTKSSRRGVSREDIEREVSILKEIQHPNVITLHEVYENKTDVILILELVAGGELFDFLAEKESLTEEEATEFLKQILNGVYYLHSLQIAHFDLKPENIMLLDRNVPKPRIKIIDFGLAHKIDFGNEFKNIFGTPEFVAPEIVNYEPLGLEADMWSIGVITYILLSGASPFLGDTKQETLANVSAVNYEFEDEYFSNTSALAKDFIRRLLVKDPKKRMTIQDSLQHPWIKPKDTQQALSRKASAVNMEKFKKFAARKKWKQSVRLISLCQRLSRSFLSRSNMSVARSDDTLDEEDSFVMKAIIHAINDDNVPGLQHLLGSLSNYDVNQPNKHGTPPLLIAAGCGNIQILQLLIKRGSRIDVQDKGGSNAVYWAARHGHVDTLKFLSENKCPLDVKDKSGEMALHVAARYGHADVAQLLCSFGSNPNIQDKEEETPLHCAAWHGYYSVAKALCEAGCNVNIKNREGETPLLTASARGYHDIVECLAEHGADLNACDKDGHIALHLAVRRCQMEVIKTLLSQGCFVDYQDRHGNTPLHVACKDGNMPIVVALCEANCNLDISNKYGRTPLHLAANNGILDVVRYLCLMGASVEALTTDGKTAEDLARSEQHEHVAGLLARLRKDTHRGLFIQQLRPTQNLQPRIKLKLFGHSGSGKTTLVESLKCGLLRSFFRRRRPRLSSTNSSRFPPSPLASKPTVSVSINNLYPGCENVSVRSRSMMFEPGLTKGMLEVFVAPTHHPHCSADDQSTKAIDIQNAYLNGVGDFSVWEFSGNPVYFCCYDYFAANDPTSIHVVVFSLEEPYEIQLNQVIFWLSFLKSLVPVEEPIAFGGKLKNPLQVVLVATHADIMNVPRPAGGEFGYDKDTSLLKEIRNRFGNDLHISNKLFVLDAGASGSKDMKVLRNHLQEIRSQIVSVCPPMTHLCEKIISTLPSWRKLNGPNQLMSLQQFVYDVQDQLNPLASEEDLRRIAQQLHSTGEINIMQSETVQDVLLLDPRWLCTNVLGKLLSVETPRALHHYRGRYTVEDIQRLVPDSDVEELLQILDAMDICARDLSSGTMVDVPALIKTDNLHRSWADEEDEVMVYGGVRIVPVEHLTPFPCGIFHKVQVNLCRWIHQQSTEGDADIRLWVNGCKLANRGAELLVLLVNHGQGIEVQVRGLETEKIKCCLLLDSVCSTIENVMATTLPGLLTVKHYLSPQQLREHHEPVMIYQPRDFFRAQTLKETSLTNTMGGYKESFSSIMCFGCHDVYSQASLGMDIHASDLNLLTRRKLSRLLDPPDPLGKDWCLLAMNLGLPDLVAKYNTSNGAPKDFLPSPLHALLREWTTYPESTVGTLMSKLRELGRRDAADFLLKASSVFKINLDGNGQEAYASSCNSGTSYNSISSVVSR

Take `COC(=O)Nc1nc2cc(Oc3ccc(NC(=O)Nc4cccc(C(=O)O)c4)cc3)ccc2[nH]1`: the inhibition was 0.01% in [1]; -6.21% in test [2]; 0.64% in test [3]; 0.43% in test [4]; 0.86% in test [5]; -0.42% in [6]. For the same compound, the inhibition amounted to 0.32% in test [7], 3.08% in [8] and 1.09% in test [9].
Consider `CS(=O)(=O)CCNCc1nc(-c2ccc3ncnc(Nc4ccc(F)c(Cl)c4)c3c2)cs1`, for which the inhibition stood at 6.48% in test [1]; 0.59% in [2]; 1.59% in [3]; 0.26% in test [4]; 2.16% in test [5]; 1.58% in [6]. The inhibition in test [7] is 1.43%; in test [8], 1.33%; in test [9] it was 1.69%.
Consider `COC(=O)Nc1nc2cc(Oc3cccc(NC(=O)Nc4cc(C(F)(F)F)ccc4F)c3)ccc2[nH]1`, for which the inhibition is -0.6% in test [1]; 5.45% in test [2]; -0.15% in test [10]; -0.06% in test [3]; -0.64% in [4]; 0% in test [5]. Moreover, the inhibition in [6] stood at 1.82%; in [7], 1.21%; in [8], 1.49%; in test [9], 0.8%.
With `Cc1nn(C)c2cc(N(C)c3ccnc(Nc4cccc(S(N)(=O)=O)c4)n3)ccc12`, the inhibition came to 8.09% in [1]; 0.57% in [2]; 0.12% in test [10]; 3.83% in test [3]; 3.29% in test [4]; 8.73% in test [5]. In addition, the inhibition in test [6] was found to be 11%; in test [7], 3.07%; in [8] it was 4.05%; in test [9], 0.92%.
Turning to `NS(=O)(=O)c1cccc(-c2ccc3c(NC(=O)C4CC4)n[nH]c3c2)c1`, the inhibition was 3.03% in test [1]; 0.34% in test [2]; -1.6% in test [3]; -1.12% in test [4]; 2.07% in [5]; 2.74% in [6]. For the same compound, the inhibition in test [7] is 0.18%; in test [8] it was 4.41%; in [9] it was 2.87%.
Turning to `Nc1nc(-c2ccc3c(c2)C(=Cc2cc(Br)c(O)c(Br)c2)C(=O)N3)cs1`, the inhibition in test [1] was -4.53%; in [2] it was -3.76%; in test [10] it was -0.78%; in test [3], -1.56%; in test [4], -1.55%; in test [5], -1.77%. Besides, the inhibition is -1.51% in [6], 0.42% in [7], 1.58% in test [8] and -0.72% in test [9].
Turning to `COc1cc(C=NNc2ncnc3c2cnn3-c2ccccc2)ccc1O`, the inhibition in test [1] is -5.67%; in test [2] it was 1.34%; in [10] it was -4.27%; in test [3], -1.87%; in test [4], -2.21%; in [5] it was -3.81%. Moreover, the inhibition in test [6] is -2.84%; in test [7], 2.3%; in test [8] it was 8.38%; in [9], 3.21%.
On to `CS(=O)(=O)Nc1ccc(N/C=C2\C(=O)Nc3ccccc32)cc1`, for which the inhibition is -2.55% in [1]; -2.55% in test [2]; -4.45% in [10]; -1.85% in [3]; -1.69% in test [4]; -2.11% in [5]. The inhibition is -2.88% in test [6], 3.85% in test [7], 23.8% in [8] and 0.83% in test [9].
Take `CCCN1CCC(Oc2cc(Nc3nc(Nc4cccc(F)c4C(N)=O)c4cc[nH]c4n3)c(OC)cc2Cl)CC1`: the inhibition in test [1] is 16.8%; in test [2], -2.33%; in [3], -0.08%; in [4], -0.66%; in [5], 10.3%; in test [6] it was -0.67%. Further, the inhibition was -1.22% in test [7], 2.97% in test [8] and -0.83% in test [9].
`CS(=O)(=O)CCNCc1ccc(-c2ccc3ncnc(Nc4ccc(OCc5ccccc5)c(Cl)c4)c3c2)o1`: the inhibition in test [2] was -1.35%; in [10], 3.26%; in test [3] it was -3.32%; in [4], -3.36%; in test [5], -5.03%; in test [6], -4.68%. The inhibition came out at 0.39% in test [7], 1.89% in test [8] and 0.63% in [9].
For the compound `COc1ccc(-c2ccncc2)cc1C(N)=O`, the inhibition in test [1] is 12.2%; in test [2], -0.69%; in test [10] it was 3.38%; in [3] it was 5.44%; in test [4] it was 6.42%; in test [5] it was 9.46%. For the same compound, the inhibition in [6] worked out at 12.5%; in test [7] it was 2.8%; in test [8], 4.12%; in test [9] it was 3.29%.
For `NC(=O)c1cccc(Nc2nccc(Nc3cccc4[nH]ncc34)n2)c1`, the inhibition in [1] is 0.2%; in test [10], 0.29%; in test [3], -2.49%; in [4], -2.06%; in [5] it was -2.55%; in test [6] it was -2.42%. Moreover, the inhibition was -1.84% in test [7], 11.7% in test [8] and 2.03% in [9].
For `Cc1nnc(-c2ccc(C)c(-c3ccc(C(=O)Nc4cccc(C#N)c4)cc3)c2)o1`, the inhibition in test [1] was found to be 2.66%; in test [2] it was 0.99%; in test [3], 1.02%; in [4], 0.1%; in test [5], 5.27%; in [6], 16.3%. In addition, the inhibition in test [7] worked out at 1.96%; in [8], 4.25%; in [9], 2.09%.
As to `CCCN1CCC=C(c2ccc(Nc3nc(Nc4ccccc4C(N)=O)c4cc[nH]c4n3)c(C)c2)C1`, the inhibition in test [1] was 6.22%; in [2], -0.54%; in [10], 3.15%; in [3] it was 2.63%; in test [4], 4.94%; in [5], 3.15%. The inhibition in test [6] was 6.16%; in test [7], 2.76%; in [8], 16.1%; in test [9] it was 2.37%.

Source of the values: ChEMBL document CHEMBL1961873, “Compounds: GSK PKIS; Assays: Nanosyn kinase panel” (2012).
